Screens deposited in PubChem BioAssay by National Center for Advancing Translational Sciences (NCATS).
Hits are enriched below; roughly 3% of the tested compounds scored in any of these assays.
S16 viability: Cell viability qHTS assay in S16 Pmp22-F2sN cells | S16 Pmp22-F2sN Schwann cells viability, CellTiter-Glo, 24 h | Potency, µM (top dose mostly 57.5 µM), without a hit: at the top dose activity change, negative = cytotoxicity, hits mostly cytotoxic | 0.48% of 43,000 active; also: potency is read from the fitted curve at half-maximal effect; % is scaled to controls: 0 for no effect and ±100 for the full control effect; nearly all actives have a fitted effect of over 65% in size
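CellTiter-Glo counter-screen, qHTS, 1536-well. Cells: S16(c9) Pmp22-F2sN, 500-1,000/well in DMEM + 10% FBS. Cpd 23 nL pin transfer, 24 h, 37C/5% CO2. Read: luminescence, CCD imager.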
OvCa metastasis: Primary qHTS assay for Inhibitors of ovarian cancer metastasis using an organotypic tumor microenvironment (TME) model. SKOV3ip1-GFP adhesion/invasion on 3D omental model, fluorescence. Potency, µM (top dose mostly 45.8 µM), inactives show top-dose activity change, negative = inhibition, most hits filed as inhibitors. 0.1% of 46,000 active. AID 1963576, 2024;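 also: potency is read from the fitted curve at half-maximal effect; plate controls were DMSO wells for no effect and tomatine positive control wells for full effect; nearly all actives have a fitted effect of over 65% in size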
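qHTS, 4-pt dose (0.36-46 umol/L); SKOV3ip1-GFP, 1,200 cells/well, no FBS; primary omental fibroblast/mesothelial co-culture 48 h pre-grown; 2 h RT + 16 h 37 C; PBS wash, 4% PFA; GFP count 488/509 nm.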
p53null 32C tox: qHTS Screen for Compounds that Selectively Target Cancer Cells with p53 Mutations: Cytotoxicity of p53 Null Cells at the Permissive Temperature; Potency, µM (series often up to 46.1 µM), for the others: at the highest dose activity change, negative = cytotoxicity, hits mostly cytotoxic; 0.62% of 55,000 active; H1299-neo p53 null cells, ATP luminescence, 24 h, 32C; AID 903, 2007;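 also: potency is read from the fitted curve at half-maximal effect; 0% = DMSO only and -100% = full killing by 100 µM tamoxifen; nearly all actives have a fitted effect of over 55% in size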
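H1299-neo (p53-null) cells, 600/well, were pre-incubated overnight at 37C, then exposed to compounds at up to 46 uM for 24 hr at 32C. Viability was measured as ATP content by luminescence, and AC50 values came from Hill fits.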
p53null 39C kill: qHTS Screen for Compounds that Selectively Target Cancer Cells with p53 Mutations: Cytotoxicity of p53 Null Cells at the Nonpermissive Temperature. H1299 p53-null (neo) cells, 39C, ATPlite viability, 24 h. Potency, µM (doses to about 46.1 µM), for inactives: at the highest dose activity, negative = cell killing, actives largely listed as cytotoxic. 0.97% of 55,000 active. AID 904, 2007;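 also: potency is read from the fitted curve at half-maximal effect; 0% = DMSO only and -100% = full killing by 100 µM tamoxifen; nearly all actives have a fitted effect of over 50% in size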
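Concentration-response (up to 46 uM) was run for 24 h at the nonpermissive 39C on H1299-p53A138V or H1299-neo cells. ATP content was measured with ATPlite luminescence. AC50 values were Hill-modeled after normalizing between DMSO and 100 uM tamoxifen killing.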
pS6 MEF inh: Acumen qHTS Assay for Inhibitors of the mTORC1 Signaling Pathway in MEF (Tsc2-/-, p53-/-) Cells: Sytravon | Tsc2-/- p53-/- MEF, phospho-rpS6 immunofluorescence/PI, 24 h | Potency, µM (highest dose often 38.3 µM), for the others: at the top dose activity change, negative = inhibition, most hits filed as inhibitors | 0.78% of 44,000 active;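 also: potency is read from the fitted curve at half-maximal effect; plate controls were DMSO for no effect and rapamycin for full effect; nearly all actives have a fitted effect of over 50% in size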
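Readout is phospho-S6 Alexa 488 signal normalized to PI per well, reported as % active cells with thresholds set from rapamycin (7.5 nM) and DMSO controls. Cells: Tsc2-/-, p53-/- MEFs, 24 hrs compound at 37 C; PI cell number serves as viability.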
PMP22 txn prim: Cell-based coincidence reporter assay to measure PMP22 gene transcription in S16 Pmp22-F2sN cells - Primary screen; S16 Pmp22-F2sN Schwann cells (luciferase reporters placed in the Pmp22 gene), FLuc/NLuc coincidence luminescence, 24 h; Potency, µM (titrated, usually from 57.5 µM), inactives show at the highest dose activity change, negative = inhibition, most hits filed as inhibitors; 2% of 43,000 active; active = clear falling dose curves in both reporters; inconclusive = both reporters move, but less clearly or upward; inactive = either reporter flat; the % is the NLuc reporter signal; also: potency is read from the fitted curve at half-maximal effect; % is scaled to controls: 0 for no effect and ±100 for the full control effect
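Transcriptional readout in edited S16(c9) cells: two luciferases reported from the Pmp22 locus, measured in turn after 24 h compound incubation.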
NLuc sat counter: Biochemical NLuc saturation counterscreen for small molecule modulators of PMP22 gene expression - Nano-Glo assay; Potency, µM (top dose mostly 57.5 µM), for the others: at the highest dose activity change, negative = inhibition, most hits filed as inhibitors; Secreted NLuc enzyme (filtered S16 cell medium), Nano-Glo luminescence; 4% of 690 active; AID 1508638, 2021; shares compounds with PMP22 txn prim; also: potency is read from the fitted curve at half-maximal effect; % is scaled to controls: 0 for no effect and ±100 for the full control effect
NLuc Km counter: Biochemical coelenterazine-based NLuc counterscreen for small molecule modulators of PMP22 gene expression - Km assay; shares compounds with PMP22 txn prim; secreted NLuc enzyme, coelenterazine luminescence, Km conditions; Potency, µM (top dose mostly 57.5 µM), inactives show at the top dose activity change, negative = inhibition, hits mostly inhibitors; 5% of 690 active; AID 1508639, 2021; also: potency is read from the fitted curve at half-maximal effect; % is scaled to controls: 0 for no effect and ±100 for the full control effect
FLuc ctr PMP22: Biochemical FLuc counterscreen for small molecule modulators of PMP22 gene expression. shares compounds with PMP22 txn prim. purified P. pyralis FLuc, luminescence, 10 min. Potency, µM (series often up to 57.5 µM), for the others: top-dose activity, negative = inhibition, actives largely listed as inhibitors. 690 tested, under 10 active; also: % of control where 0% means no effect
Target sequence (P08659 whole entry, looked up): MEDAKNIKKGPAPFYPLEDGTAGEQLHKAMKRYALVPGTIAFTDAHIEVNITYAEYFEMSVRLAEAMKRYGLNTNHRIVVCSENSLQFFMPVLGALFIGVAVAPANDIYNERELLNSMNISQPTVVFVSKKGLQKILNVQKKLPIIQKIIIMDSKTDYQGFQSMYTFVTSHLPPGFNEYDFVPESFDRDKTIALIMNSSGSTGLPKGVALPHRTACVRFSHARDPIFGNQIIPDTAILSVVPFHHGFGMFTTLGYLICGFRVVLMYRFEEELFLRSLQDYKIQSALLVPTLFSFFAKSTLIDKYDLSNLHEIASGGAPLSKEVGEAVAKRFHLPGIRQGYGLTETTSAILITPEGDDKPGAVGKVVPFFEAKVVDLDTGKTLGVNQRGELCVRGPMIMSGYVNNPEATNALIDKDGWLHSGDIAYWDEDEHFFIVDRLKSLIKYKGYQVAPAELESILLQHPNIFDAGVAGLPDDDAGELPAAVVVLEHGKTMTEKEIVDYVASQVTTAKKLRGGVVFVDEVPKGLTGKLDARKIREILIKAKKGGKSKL
S16 F2sN tox cnf: Cell viability qHTS assay in S16 Pmp22-F2sN cells - Confirmatory screen | shares compounds with PMP22 txn prim | S16 Schwann cells viability, CellTiter-Glo ATP luminescence, 24 h | Potency, µM (series often up to 57.5 µM), for the others: at the top dose activity change, negative = viability loss, usual class: cytotoxic | 7% of 690 active; also: potency is read from the fitted curve at half-maximal effect; % is scaled to controls: 0 for no effect and ±100 for the full control effect
PMP22 txn conf: Cell-based coincidence reporter assay to measure PMP22 gene transcription in S16 Pmp22-F2sN cells - Confirmatory screen. shares compounds with PMP22 txn prim. S16 Schwann cells Pmp22-F2sN, dual luciferase, 24 h. Potency, µM (series often up to 57.5 µM), for the others: at the highest dose activity change, negative = inhibition, hits mostly inhibitors. 22% of 690 active. AID 1508646, 2021; active = clear falling dose curves in both reporters; inconclusive = both reporters move, but less clearly or upward; inactive = either reporter flat; the % is the FLuc reporter signal; also: potency is read from the fitted curve at half-maximal effect
PMP22 prot conf: Cell-based HiBiT reporter assay to measure PMP22 protein expression in S16 Pmp22-HiBiT cells - Confirmatory screen. shares compounds with PMP22 txn prim. S16 Schwann cells Pmp22-HiBiT, luminescence, 48 h. Potency, µM (titrated, usually from 27.9 µM), without a hit: at the highest dose activity change, negative = inhibition, most hits filed as inhibitors. 95 tested, under 10 active. AID 1508647, 2021
Numbers without * were called inactive; i = inactive; u = inconclusive; x = no result given. Unless noted, calls follow the shape of the dose curve; as a rule, active = well fitted curve in the direction sought with a large enough effect; inconclusive = small, poorly fitted or top-dose-only effect, or another doubt; inactive = no such curve, though single readings can be large; an effect the other way counts as inactive or inconclusive.

SMILES	S16 viability	OvCa metastasis	p53null 32C tox	p53null 39C kill	pS6 MEF inh	PMP22 txn prim	NLuc sat counter	NLuc Km counter	FLuc ctr PMP22	S16 F2sN tox cnf	PMP22 txn conf	others
COc1ccc(CN2CCN(c3ncnc4sc5c(c34)CCCC5)CC2)cc1F	u	2.9%	56.9%	53.1%	-5.8%	5.32µM*	-19.8%	-2.0%	-12.6%	-22.9%	u
COc1cccc(-n2c(SCC(=O)c3ccc(Cl)cc3)nc3c([nH]c4ccccc43)c2=O)c1	u	4.2%	u	18.5%	-5.5%	10µM*	0.6%	3.9%	-5.8%	u	10.9µM*	PMP22 prot conf=-16.0%
COc1ccccc1NC(=O)Cn1c(=O)n(-c2cccc(Cl)c2)c(=O)c2sc3ccccc3c21	1.5%	i	-3.9%	u	1.2%	10µM*	-3.8%	5.1%	0.8%	u	6.48µM*	PMP22 prot conf=6.45µM*
COc1ccc2c(c[n+](C)c3c4cc5c(cc4ccc23)OCO5)c1OC	x	23.5µM*	x	x	x	x	x	x	x	x	x
CCOc1ccc(/C=C/c2nc(C#N)c(NCc3ccccc3)o2)cc1	-19.4%	i	-14.6%	u	u	u	-2.4%	-1.2%	-2.8%	11.0%	-18.4%
CCc1c(C(=O)C(N)=O)c2c(OCC(=O)O)cccc2n1Cc1ccccc1	x	9.0%	x	x	x	x	x	x	x	x	x
CCOC(=O)c1c(C(C#N)=CN)c2ccc(Cl)c(Cl)c2n1C	x	-22.0%	x	x	x	x	x	x	x	x	x
Cc1ccc(CNC(=O)c2ccc(Nc3nc4ccccc4n4nnnc34)cc2)cc1	u	1.4%	2.9%	-7.0%	u	8µM*	-4.9%	-1.0%	-15.4%	u	9.93µM*	PMP22 prot conf=u
C=C[C@@H]1CN2CCC1C[C@H]2[C@H](O)c1ccnc2ccccc12 (stereo partly specified)	x	7.8%	x	x	x	x	x	x	x	x	x
O=C(OCc1cc(=O)n2nc(C3CC3)sc2n1)c1ccc(NC(=O)c2ccccc2Cl)cc1	6.1%	-2.7%	u	-10.0%	5.2%	u	x	x	x	x	x
